# Screening results from PubChem.
# TROY NFkB inh: blocks TROY-dependent signaling in reporter cells. Q293 LMP1-TROYcd NF-kB luciferase reporter, 4 h. inhibition, % at 10 µM. hit rate 0.98% among 360,000. AID 1347056;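 active = compounds whose plate-normalised and pattern-corrected inhibition of the luciferase reporter signal at the single screening dose is 50% or more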
# LGR2 antag: inhibitors of bursicon-induced Drosophila LGR2 receptor cAMP signaling; HEK293 LGR2, CRE-luciferase, bursicon-stimulated, 4 h; hit rate 0.35% among 380,000; inhibition, % at 9.99 µM;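 active = drop in luminescence signal, shown as inhibition above about 50% in the replicate tests, limit read from the data, passing the limit was not always enough; inconclusive = probably only some replicates passing the limit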;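 also: agonist challenge used bursicon conditioned medium at about half maximal strength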
# HSF1 activator: increases HSF-1 driven luciferase reporter signal | NIH3T3-HGL HSF-1 luciferase reporter, MG132, 8 h; 100% = twice DMSO control signal | hit rate 1.7% among 300,000 | activation, % at 9 µM;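 active = mean replicate activation of at least 50% with a set share of replicates each reaching 50%; inconclusive = only one of those two conditions met; inactive = mean below 50% and too few replicates reaching it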;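 also: 0% = median of the neutral control wells and 100% = twice that signal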
# HSF1 inh: HSF1 inhibition; hit rate 0.77% among 300,000; activity change, negative = inhibition, % at 7.5 µM (by protocol); NIH3T3-HGL HSE-luciferase, MG132-induced, luminescence 8 h; active compounds read low; AID 2098;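 active = more than half of replicate wells show activity change below -50%, luminescence cut by over half; inconclusive = some wells, but at most half, below -50%; inactive = no replicate well below -50%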;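 also: luciferase reports HSF-1 transcriptional activity via heat shock element; 0% = median of DMSO wells and -100% = zero luminescence signal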
# EBV LMP1 NFkB: Epstein-Barr LMP1 NF-kappaB reporter inhibition; LMP1-induced NF-kappaB luciferase reporter cells, luminescence; inhibition, % at 12.5 µM; hit rate 0.69% among 350,000; AID 504558; in the data active = inhibition above about 41%; inconclusive = no clear call, values can overlap the other calls;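 also: 0% = neutral control wells and 100% = reference inhibitor control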
# TWEAK Fn14 block: TWEAK-Fn14 signaling inhibition | TWEAK-stimulated Fn14 reporter cells, luciferase luminescence, 8 h | inhibition, % at 10 µM | hit rate 2% among 360,000 | AID 1159606; in the data active = inhibition above about 50%
# Starred values were filed as active, the others as inactive; ? = inconclusive; nt = no result given. Compounds with a hit are over-represented: about 3.6% of the library has one in this group of screens.
SMILES,TROY NFkB inh,LGR2 antag,HSF1 activator,HSF1 inh,EBV LMP1 NFkB,TWEAK Fn14 block
O=C1CC(=O)OC(c2ccc([N+](=O)[O-])cc2)O1,10,nt,nt,nt,26,102*
CC1CCN(Cc2c(C(=O)N/N=C/c3cc(Cl)ccc3O)nnn2-c2nonc2N)CC1,15,9,-14,-6,35,-22
C[C@@H]1CN([C@H](C)CO)C(=O)c2cc(NC(=O)CCCCCC(=O)Nc3ccccc3N)ccc2O[C@@H]1CN(C)C(=O)Nc1ccc(F)cc1,nt,-6,nt,nt,nt,nt
CCN(CC)S(=O)(=O)c1ccc(C)c(NC(=O)CNc2cccc(S(=O)(=O)N3CCOCC3)c2)c1,3,3,-14,-2,6,14
C[C@@H]1CCCCO[C@@H](CN(C)Cc2ccc3c(c2)OCO3)[C@@H](C)CN([C@@H](C)CO)C(=O)c2cc(NC(=O)Nc3cccc4ccccc34)ccc2O1,nt,18,nt,nt,nt,nt
CCOc1ccc(NC(=O)CCCNC(=O)Cn2cnc3sc(C)c(C)c3c2=O)cc1,0,-2,-70,-64*,0,34
COc1cccc(N2CCN(S(=O)(=O)c3cc4c(cc3C)N(C)CCO4)CC2)c1,3,-6,55*,34,10,-14
Cc1cc(C)c(C)c(OCC(=O)O/N=C(\N)c2ccccn2)c1,-37,-28,16,4,-12,-31
COc1ccc(N=Nc2ccc(CO)cc2)cc1,-28,12,72*,26,26,37
Cc1cccc2c1cnn2C(=O)Nc1ccc(Br)cc1F,-7,-2,26,21,-9,14
CO[C@@H]1CN(C)C(=O)c2cc(NC(=O)Nc3ccccc3)ccc2OC[C@@H](C)N(C(=O)CN(C)C)C[C@H]1C,nt,7,nt,nt,nt,nt
Cc1[nH]nc(C(=O)NN=Cc2ccccc2Cl)c1N=NN(C)C,-14,1,nt,nt,-3,-5
N#Cc1ccc(-c2ccc3c(c2)[C@@H]2[C@@H](CCN2C(=O)CN2CCOCC2)[C@H](CO)N3)cc1,nt,13,nt,nt,nt,nt
CCN(CC)c1ccc(/C=C(/C#N)c2nc3ccccc3[nH]2)c(OC(C)C)c1,69*,nt,-49,-46,5,76*
O=C(CN1C(=O)NC2(CCCC2)C1=O)Nc1nc(-c2ccc(F)c(F)c2)cs1,0,12,nt,nt,0,-3
Cc1cccc(-n2ncc3c(N(CCO)CCO)ncnc32)c1,-64,nt,20,7,-20,88*
Oc1[nH]c2c(Cl)cc(Cl)cc2c1N=NC(=S)NCC1CCCO1 (stereo unspecified),47,11,8,5,33,103*
CO[C@H](CN(C)C(=O)Nc1ccc(F)cc1)[C@@H](C)CN(Cc1ccccc1Cl)[C@@H](C)CO,nt,2,nt,nt,nt,nt
C[C@@H]1CN([C@@H](C)CO)C(=O)c2cc(NS(=O)(=O)c3ccc(F)cc3)ccc2O[C@@H](C)CCCCO[C@H]1CN(C)C(=O)Nc1ccc(F)cc1,nt,2,nt,nt,nt,nt
CCOC(=O)CSc1nc2c(sc3ccc([N+](=O)[O-])cc32)c(=O)n1Cc1ccco1,-4,3,254*,162,8,-27
O=C(CCN1N=C(c2ccccc2)CCC1=O)NCC1COc2ccccc2O1 (stereo unspecified),12,3,-2,-7,1,75*
CCc1ccccc1NC(=O)COc1ccc2c(c1)OCO2,4,nt,4,1,-1,16
O=C(COC(=O)c1cccc(S(=O)(=O)N2CCCCC2)c1)NCc1ccccc1,3,-8,nt,nt,3,-6
Cc1ccc(N=Nc2ccc3ccccc3c2O)cc1,78*,30,-78,-73*,4,95*
O=C(O)c1ccc(/C=N/Nc2nc3ccccc3[nH]2)cc1,19,7,31,0,-4,-7
SMILES,TROY NFkB inh,LGR2 antag,HSF1 activator,HSF1 inh,EBV LMP1 NFkB,TWEAK Fn14 block
COc1cccc(S(=O)(=O)N[C@H]2C=C[C@H](CC(=O)NCc3ccccc3)O[C@H]2CO)c1,nt,17,nt,nt,nt,nt
CC1CCN(C(=O)c2cc3c(ccc4ccccc43)o2)CC1,41,?,-7,-7,-4,61*
CCN1C(=O)[C@@H]2[C@@H](c3ccc(SC4CCCCC4)cc3)N3CCCC[C@@]3(C(=O)OC)[C@@H]2C1=O,63*,nt,-10,0,3,61*
Cc1cccc(S(=O)(=O)N2C[C@H]3[C@@H](c4ccccc42)[C@H](CO)N3CC2CCCC2)c1,nt,15,nt,nt,nt,nt
O=C(NCC[C@H]1CC[C@@H](NS(=O)(=O)c2ccc(F)cc2)[C@H](CO)O1)c1ccccc1F,nt,-8,nt,nt,nt,nt
CC(=O)c1c(C)[nH]c(C(=O)Nc2nc(-c3ccc(-c4ccccc4)cc3)cs2)c1C,19,91*,14,13,23,98*
COc1cccc(S(=O)(=O)Nc2ccc3c(c2)[C@@H]2C[C@@H](CC(=O)N4CCCCC4)O[C@@H](CO)[C@@H]2O3)c1,nt,-12,nt,nt,nt,nt
O=C(Nc1ccccc1F)c1ccc(-c2cccc([N+](=O)[O-])c2)o1,-64,-64,51*,25,-16,-61
COc1cc(OC)c(OC)cc1CN(C)CCc1ccccn1,-35,nt,74*,30,-1,-2
CC1CCc2nc(NC(=O)c3ccco3)sc2C1 (stereo unspecified),66*,nt,-27,-21,60*,96*
CCS(=O)(=O)CCSc1nc2ccccc2s1,-2,nt,1,-2,-3,-8
O=C1/C(=C\c2ccccn2)SC(=S)N1c1ccc(S(=O)(=O)Nc2nccs2)cc1,-2,10,-11,-2,1,-8
C#CC1(O)CCC2C3CCC4=Cc5oncc5CC4(C)C3CCC21C (stereo unspecified),31,13,nt,nt,nt,-33
COc1cccc(NC(=O)Nc2nccc(C)n2)c1,26,31,24,10,30,62*
Cc1cc(NC(=O)CSc2cc(C)c3ccccc3n2)no1,1,11,nt,nt,6,-5
Cc1ccc(C(=O)CSc2nnc3ccccn23)c(C)c1,21,30,22,11,-3,64*
C(=N\Nc1nc2ccccc2[nH]1)/c1ccncc1,59*,-27,-4,-13,-25,44
C[C@@H]1CN([C@@H](C)CO)C(=O)c2cc(C#Cc3cccnc3)cnc2O[C@H]1CN(C)Cc1ccccc1,nt,-2,nt,nt,nt,nt
COc1cccc(/C=N/Nc2ncnc(N)c2[N+](=O)[O-])c1OC,43,nt,-1,2,?,84*
CC(C)NC(=O)Nc1ccc2c(c1)C(=O)N([C@@H](C)CO)C[C@H](C)[C@H](CN(C)S(=O)(=O)c1ccc(F)cc1)O2,nt,-9,nt,nt,nt,nt
COc1ccc(Cc2nc(C(=O)Nc3ccccc3)cs2)cc1,0,nt,59*,27,-13,14
